Source: PubChem
NALP1 inh: blocks the NALP1 inflammasome reconstituted in yeast. S. cerevisiae NALP1/ASC/caspase-1 growth, X-gal OD620, 72 h. inhibition, % at 10 µM. 280,000 compounds, 0.61% hits; in the data active means inhibition mostly above about 24%, no sharp cut-off; inactive means mostly below about 32%
tim23-1 inh: inhibits growth of tim23-1 mutant yeast; S. cerevisiae tim23-1 growth, BacTiter-Glo luminescence, 24 h; inhibition, % at 20 µM; 330,000 compounds, 1.3% hits; AID 463212;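 active means growth inhibition of the mutant yeast at or above 50%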;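 further: temperature-sensitive mutant grown at 25 °C; plate controls were DMSO-treated mutant yeast for no effect and medium wells lacking yeast for full effect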
PfHsp90 set2: reduces growth (ATP signal) of yeast expressing P. falciparum Hsp90; inhibition, % at 9.4 µM; S. cerevisiae expressing PfHsp90, BacTiter-Glo ATP, 48 h; yeast lacking PDR1 and PDR3 efflux regulators; AID 504621; 310,000 compounds, 0.32% hits;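 active means every replicate shows inhibition above about 80%, whatever the replicate mean, limit read from the data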;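 further: 0% = DMSO neutral controls and 100% = 20 µM radicicol positive controls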
tim10-1 inh: tim10-1 yeast growth inhibition; S. cerevisiae tim10-1 ts strain growth, BacTiter-Glo, 24 h; inhibition, % at 20 µM; 330,000 compounds, 2.2% hits; AID 463190;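 active means inhibition of at least 40%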;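 further: mutant grown at 25 °C; 0% = DMSO wells with yeast and 100% = wells holding no yeast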
NLRP3 yeast inh: NALP3 inhibition in yeast | Yeast reconstituted NLRP3/ASC/caspase-1, beta-gal luminescence, 24 h | inhibition, % at 10 µM | 330,000 compounds, 0.39% hits;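 active means inhibition of 50% or more; inactive means inhibition below 50%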;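 further: plate controls were induced DMSO wells for no effect and uninduced yeast grown without galactose for full effect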
TIM10 inh: growth inhibitors of TIM10 yeast strain; 330,000 compounds, 1.4% hits; S. cerevisiae TIM10 strain growth, BacTiter-Glo luminescence, 24 h; AID 463195; inhibition, % at 10 µM;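 active means inhibition of 40% or more at the single tested concentration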;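 further: wild-type TIM10 isogenic control strain grown at permissive 25 °C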
tim10-1 conf: tim10-1 yeast growth inhibition, confirmed; shares compounds with tim10-1 inh; S. cerevisiae tim10-1 ts strain growth, BacTiter-Glo, 24 h; inhibition, % at 20 µM; 7,400 compounds, 56% hits; AID 463213;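 active means inhibition of yeast growth at or above a set limit in either of two repeat tests at 20 µM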;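 further: tim10-1 mutant grown at permissive 25 °C to find synthetic lethal compounds; 0% = DMSO yeast wells and 100% = medium wells without yeast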
tim10 confirm: confirmation of TIM10 yeast growth inhibitors; shares compounds with TIM10 inh; S. cerevisiae tim10 strain growth, BacTiter-Glo luminescence, 24 h; inhibition, % at 10 µM; 4,600 compounds, 63% hits; AID 463215;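 active means inhibition of yeast growth at or above a set limit in either of two replicates at 10 µM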;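 further: this counterscreen used the strain with wild-type TIM10; 0% = yeast with DMSO and 100% = medium wells lacking yeast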
tim23-1 conf: confirmation of tim23-1 mutant yeast growth inhibitors; 4,400 compounds, 83% hits; inhibition, % at 20 µM; S. cerevisiae tim23-1 growth, BacTiter-Glo luminescence, 24 h; shares compounds with tim23-1 inh; AID 463218;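 active means inhibition above about 39% in either of two replicate wells at 20 µM, limit read from the data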;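 further: temperature-sensitive tim23-1 mutant grown at 25 °C; 0% = DMSO wells with yeast and 100% = medium wells without yeast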
* hit, by the source's call. Most compounds without a hit are left out; they make up all but 4.1% or so of the library.

COc1ccc(-c2sc(NC(C)=O)nc2-c2ccccc2)cc1 was read as NALP1 inh 27.7, tim23-1 inh 32.7, PfHsp90 set2 -3.8, tim10-1 inh 28.4, NLRP3 yeast inh 8.9 and TIM10 inh 35.4.
Screening O=C(Nc1cccc(-c2nc3cccnc3s2)c1)C1c2ccccc2Oc2ccccc21 returned NALP1 inh 31.9, tim23-1 inh 18.5, PfHsp90 set2 -29.6, tim10-1 inh 13.2, NLRP3 yeast inh -7.4 and TIM10 inh 1.0.
Screening COc1ccccc1C/C(N)=N/OC(=O)COc1cccc2ccccc12 returned NALP1 inh 9.1, tim23-1 inh 65.2*, tim10-1 inh 58.2*, NLRP3 yeast inh 21.3, TIM10 inh 74.2*, tim10-1 conf 63.5*, tim10 confirm 62.3* and tim23-1 conf 73.2*.
Cc1ccc(N2C(=O)CC(Sc3nc(C)cc(C)n3)C2=O)cc1 (centres undefined) was read as NALP1 inh 3.4, tim23-1 inh 11.1, PfHsp90 set2 2.6, tim10-1 inh 3.4, NLRP3 yeast inh 21.3 and TIM10 inh -4.9.
CC(C)(C)N(Cc1ccccc1)C(=O)COC(=O)C1CC(=O)N(Cc2ccccc2)C1 (centres undefined) was read as PfHsp90 set2 -19.8.
Clc1ccc(-c2nsc(N3CCOCC3)n2)c(Cl)c1 was read as NALP1 inh 23.2, tim23-1 inh 16.0, PfHsp90 set2 14.5, tim10-1 inh -5.7, NLRP3 yeast inh 37.5 and TIM10 inh 5.3.
Screening CCn1c(/C=C/c2cc(Br)ccc2O)nc2ccccc2c1=O returned NALP1 inh 3.2, tim23-1 inh 62.8*, PfHsp90 set2 -17.6, tim10-1 inh 67.0*, NLRP3 yeast inh 23.4, TIM10 inh 58.3*, tim10-1 conf 68.6*, tim10 confirm 59.0* and tim23-1 conf 75.0*.
For COc1ccc(C2CC(c3ccccc3)=NN2c2ccc(Cl)c(C(=O)O)c2)cc1 (centres undefined) the results were NALP1 inh 8.1, tim23-1 inh 21.2, PfHsp90 set2 -31.0, tim10-1 inh 10.2, NLRP3 yeast inh -1.8 and TIM10 inh 8.2.
`NC(=O)SCC(=O)Nc1ccc(Cl)c(Cl)c1` gave NALP1 inh 3.0, tim23-1 inh 79.8*, PfHsp90 set2 -0.6, tim10-1 inh 70.9*, NLRP3 yeast inh 22.9, TIM10 inh -26.8, tim10-1 conf 31.0* and tim23-1 conf 76.3*.
C=C(C)CSc1nnc2n(C)c(=O)c3c4c(sc3n12)CCC4 was read as NALP1 inh 7.6, tim23-1 inh 53.3*, tim10-1 inh 46.0*, NLRP3 yeast inh 12.6, TIM10 inh 26.0, tim10-1 conf 27.6 and tim23-1 conf 54.2*.
Screening CCOC(=O)C1=C(C)NC(C)=C(C(=O)OCC)C1C(=O)OCC(=O)N(C)Cc1ccccc1 returned tim23-1 inh 4.7, PfHsp90 set2 11.0, tim10-1 inh 6.2, NLRP3 yeast inh 18.3 and TIM10 inh -4.8.
Screening Cc1ccc(C(=O)N/N=C\c2ccc([N+](=O)[O-])s2)cn1 returned NALP1 inh 16.0, tim23-1 inh 55.9*, PfHsp90 set2 -16.9, tim10-1 inh 49.3*, NLRP3 yeast inh 23.7, TIM10 inh 40.1*, tim10-1 conf 41.5*, tim10 confirm -32.0 and tim23-1 conf 58.5*.
For CCNc1ccc2noc3c2c1C(=O)c1ccccc1-3 the results were NALP1 inh 40.4, tim23-1 inh 60.2*, PfHsp90 set2 -8.5, tim10-1 inh 55.6*, NLRP3 yeast inh 16.3, TIM10 inh 29.2, tim10-1 conf 44.1* and tim23-1 conf 49.1*.
Cc1cccn2c(=O)c(C(=O)NC3CCCCC3)c(O)nc12 was read as NALP1 inh 9.9, tim23-1 inh 54.7*, PfHsp90 set2 -9.6, tim10-1 inh 42.7*, NLRP3 yeast inh 41.3, TIM10 inh 14.6, tim10-1 conf -37.9 and tim23-1 conf 44.1*.
For Cc1cc(C)cc(N=C2NC(=O)/C(=C/c3cccs3)S2)c1 the results were NALP1 inh 32.5, tim23-1 inh 13.3, PfHsp90 set2 -1.5, tim10-1 inh 7.4, NLRP3 yeast inh 17.7 and TIM10 inh 12.5.
`CCCn1c2ccccc2c2cnn(CC(=O)NC3CCCCC3)c(=O)c21` gave NALP1 inh 0.6, tim23-1 inh 20.5, PfHsp90 set2 2.3, tim10-1 inh 13.5, NLRP3 yeast inh 20.0 and TIM10 inh -3.9.
Screening CCCCOc1ccc(C2=CSC3=NCCN23)cc1[N+](=O)[O-] returned NALP1 inh 11.6, tim23-1 inh -9.2, PfHsp90 set2 12.2, tim10-1 inh -24.0, NLRP3 yeast inh 5.7 and TIM10 inh -5.5.
`CCOC(=O)[C@H]1[C@H]2COc3ccc(Cl)cc3[C@@H]2N2C(=O)[C@@H](CO)NC(=O)[C@@]12C` gave tim23-1 inh 5.0, PfHsp90 set2 1.7, tim10-1 inh 3.9, NLRP3 yeast inh 15.0 and TIM10 inh 4.0.
`CC(C)Sc1nc(N)nc(-c2cccs2)c1C#N` gave NALP1 inh 14.9, tim23-1 inh 64.5*, PfHsp90 set2 -194.4, tim10-1 inh 48.1*, NLRP3 yeast inh -17.9, TIM10 inh 24.0, tim10-1 conf 28.5 and tim23-1 conf 18.6.
COc1ccc(/C=N\NC(=S)SCN2C(=O)C3CCC(C)(C2=O)C3(C)C)cc1 (centres undefined) was read as tim23-1 inh 51.8*, PfHsp90 set2 -41.1, tim10-1 inh 48.5*, NLRP3 yeast inh 23.2, TIM10 inh 52.1*, tim10-1 conf 39.5*, tim10 confirm -7.9 and tim23-1 conf 51.3*.
For COc1cccc(/C=C2\SC(=S)N(CCCC(=O)N(CCO)c3ccccc3)C2=O)c1 the results were NALP1 inh 3.2, tim23-1 inh 50.5*, PfHsp90 set2 -27.1, tim10-1 inh 43.8*, NLRP3 yeast inh 16.8, TIM10 inh 23.7, tim10-1 conf 29.6 and tim23-1 conf 53.7*.
Screening O=S(=O)(c1cccc(Br)c1)N1CCN(c2ccnc3cc(Cl)ccc23)CC1 returned NALP1 inh 3.9, tim23-1 inh 52.2*, PfHsp90 set2 -19.1, tim10-1 inh 50.3*, NLRP3 yeast inh -15.9, TIM10 inh 36.2, tim10-1 conf 30.1* and tim23-1 conf 47.4*.
CC(=O)C1(C)C(=O)N(c2ccc(C)cc2)C(=O)N1c1ccc(C)cc1 (centres undefined) was read as PfHsp90 set2 -19.0.
